# Many of the other results were omitted from the sample, so hits are more common in it than they were.
# CD40 NFkB inh: CD40 pathway inhibition in BL2 cells; BL2 NF-kB luciferase reporter, CD40L-induced, 4 h; inhibition, % at 10 µM; hit rate 0.94% among 83,000; AID 1053188;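 active = mean inhibition of at least 50% with a set share of replicates also reaching that level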
# Numbers stand for hits; i = inactive; [ ] = remark or other dose.
SMILES,CD40 NFkB inh
CC(C)(C)[S@](=O)N1Cc2cc(C(=O)N[C@H]3CCN(Cc4ccccc4)C3)nc(-c3cccc(-c4cccnc4)c3)c2[C@@H]1CCO,i
c1ccc2[nH]c(-c3cscn3)nc2c1,i
CC(=O)N1C[C@@H]2C(c3ccccc3)[C@@H](C1)N2CC(F)(F)F (some centres not stated),i
O=C(COC(=O)c1ccccc1[N+](=O)[O-])Nc1cccnc1Cl,i
Cc1cc(C(=O)N2CCC(C(=O)O)CC2)c(C)o1,i
COc1cccc(-c2ccc3c(c2)[C@@H]2[C@@H](CCN2C(=O)NC2CCCCC2)[C@H](CO)N3C)c1,i
CC1CC(C)(C)Nc2ccc(OC(=O)c3ccco3)cc21 (configuration not stated),68
Clc1ccc(C[n+]2cc(-c3ccccc3)n3c2CCCCC3)c(Cl)c1,65
CC(=O)c1sc2ccccc2c1OC(=O)c1ccco1,i
C[C@@H]1CN(C)C(=O)Cc2cc(NS(C)(=O)=O)ccc2O[C@H]1CN(C)S(C)(=O)=O,i
C=C1C(=O)C23C(O)C1CCC2C12CCCC(C)(COC(C)=O)C1C(O)C3(O)OC2 (configuration not stated),104
CC(C)=NNc1ncnc2nc[nH]c12,i
Cc1csc(N=Nc2ccc(N(C)C)cc2)[n+]1[O-],80.2
CCOC(=O)C1=C(COC(=O)c2ccccc2OC)NC(=O)NC1C (configuration not stated),i
O=C(NCCc1ccccc1)c1noc2c1CCc1ccccc1-2,i
CNC[C@H]1OCc2ccccc2-c2c(n(C)c3ccccc23)C(=O)N([C@@H](C)CO)C[C@@H]1C,i
COc1ccc2c3c([nH]c2c1)[C@@H](CO)N(C(=O)c1cccc(F)c1)CC31CN(C(=O)CC2CC2)C1,i
CC(=O)N1[C@@H]2c3ccc(-c4ccccc4)c(=O)n3C[C@H]1[C@H](CO)[C@H]2C(=O)NC1Cc2ccccc2C1,i
COc1ccccc1NC(=O)N(C)C[C@H]1OCc2ccccc2-c2c(n(C)c3ccccc23)C(=O)N([C@@H](C)CO)C[C@H]1C,i
COc1ccc(S(=O)(=O)Nc2ccc3c(c2)C(=O)N([C@H](C)CO)C[C@@H](C)[C@H](CN(C)Cc2ccc(C(F)(F)F)cc2)OCCCC[C@@H](C)O3)cc1,50[25 µM]
CO[C@@H]1CN(C)C(=O)c2cc(NC(=O)C3CCC3)ccc2OC[C@@H](C)N(Cc2ccc(F)cc2)C[C@@H]1C,i
COc1ccc(S(=O)(=O)Nc2ccc3c(c2)C(=O)N([C@H](C)CO)C[C@H](C)[C@H](CN(C)Cc2ccc(C(F)(F)F)cc2)OCCCC[C@@H](C)O3)cc1,i
Cc1ccccc1C(=O)N1CCC(C(=O)Nc2nccs2)CC1,i
CC(C)CCCCCCCCCCCCC(=O)NCC(=O)NC1C(O)C(O)C(Nc2ncnc3nc[nH]c23)OC1C(O)CO (configuration not stated),104
CCc1nc2ccc(C(=O)N3CCC(C(N)=O)CC3)cc2nc1CC,i
SMILES,CD40 NFkB inh
COc1cccc(NC(=O)C[C@H]2CC[C@H]3[C@H](COc4ccc(NC(=O)C5CCCC5)cc4C(=O)N3C)O2)c1,i
COc1cc2oc(-c3ccc(O)cc3)cc(=O)c2c(OC)c1O,i
CCOC(=O)/C=C/S(=O)(=O)c1ccc(NC(C)=O)cc1,110
Cc1cc(C(=O)N2CCN(c3ncccn3)CC2)c(C)o1,i
COc1ccc(NC(=O)Nc2ccc3c(c2)C(=O)N([C@H](C)CO)C[C@@H](C)[C@H](CN(C)Cc2ccc(C(F)(F)F)cc2)OCCCC[C@H](C)O3)cc1,i
Cc1nc(-c2ccc3c(c2)OCCO3)cs1,i
COc1ccc(S(=O)(=O)Nc2ccc3c(c2)C(=O)N([C@@H](C)CO)C[C@H](C)[C@@H](CN(C)Cc2ccc(C(F)(F)F)cc2)OCCCC[C@H](C)O3)cc1,i
C[C@@H]1CN([C@@H](C)CO)C(=O)c2ccccc2-c2ccccc2CO[C@@H]1CN(C)Cc1ccccc1,i
COc1cccc(NC(=O)N2CC(=O)N3[C@H](CO)[C@@H](c4ccc(C#CCC5CCCC5)cc4)[C@@H]3C2)c1,i
C[C@H](CO)N1C[C@H](C)[C@@H](CN(C)Cc2ccncc2)Oc2ccc(NS(=O)(=O)c3ccc(F)cc3)cc2CC1=O,i
COc1ccc(NC(=O)Nc2ccc3c(c2)C(=O)N([C@@H](C)CO)C[C@@H](C)[C@@H](CN(C)Cc2ccc(C(F)(F)F)cc2)OCCCC[C@@H](C)O3)cc1,i
CCOC(=O)c1c(-c2ccc(C)o2)csc1NC(=O)CN1CCN(CC)CC1,i
CC(C)(C)N1CC(c2nc3ccccc3n2Cc2ccccc2)CC1=O (configuration not stated),i
CC=Cc1cc2c(c(=O)o1)C(=O)C(O)C(C)O2 (configuration not stated),41
O=C1CC(c2ccc3c(c2)OCO3)Sc2nc3ccccc3n21 (configuration not stated),59.7
CCC(C)NS(=O)(=O)c1ccc(NC(C)=O)cc1 (configuration not stated),i
O=C(Nc1cccc(F)c1)N1C[C@@H]2N[C@H](C1)C2c1ccc(-c2ccccc2F)cc1 (some centres not stated),i
C[C@H]1CN([C@@H](C)CO)C(=O)c2ccccc2-c2ccccc2CO[C@@H]1CN(C)C(=O)Nc1ccc2c(c1)OCO2,i
COc1ccc(CNC(=O)C[C@H]2C=C[C@@H](NC(=O)c3ccc4c(c3)OCO4)[C@@H](CO)O2)cc1,i
COc1ccc(S(=O)(=O)N(C)C[C@@H]2Oc3ncccc3C(=O)N([C@H](C)CO)C[C@@H]2C)cc1,i
CCCNC(=O)N[C@@H]1CC[C@H](CCn2cc(C3CCCC3)nn2)O[C@@H]1CO,i
C=CC(=O)N1C/C(=C/c2ccc(Cl)cc2)C(=O)/C(=C\c2ccc(Cl)cc2)C1,93
O=C(CS(=O)(=O)c1ccc(F)cc1)N1CCN(c2ccccc2)CC1,i
CCn1c(CNC(=O)C(C)(C)C)nc2ccccc21,i
O=C(C1CCCCC1)N1CCCn2c1nc1ccccc12,i
SMILES,CD40 NFkB inh
COc1ccc(NC(=O)N2C[C@@H]3N[C@H](C2)C3c2ccc(-c3ccncc3)cc2)cc1 (some centres not stated),i
C[C@H]1CN(C)C(=O)Cc2cc(N)ccc2O[C@@H]1CN(C)C(=O)OC(C)(C)C,i
C[C@H]1CN(C)C(=O)c2cc(N)ccc2O[C@H]1CN(C)C(=O)OC(C)(C)C,i
C[C@@H]1CN([C@H](C)CO)C(=O)Cc2cc(NS(=O)(=O)c3ccccc3)ccc2O[C@H]1CN(C)Cc1ccc(Cl)c(Cl)c1,i
CC(=O)NCCc1ccc(O)cc1,i
O=C1c2ccccc2CCC1CNCCc1ccc(O)cc1 (configuration not stated),91.0[25 µM]
COc1ccc2c3c(n(C)c2c1)[C@@H](CO)N(C(=O)Nc1ccc(F)cc1)CC31CCN(C(=O)Nc2c(C)noc2C)CC1,i
C[C@H]1CCCCO[C@@H](CN(C)C(=O)C2CCCCC2)[C@@H](C)CN([C@@H](C)CO)C(=O)c2cc(NS(=O)(=O)c3ccccc3)ccc2O1,i
C[C@@H]1CN([C@@H](C)CO)C(=O)c2c(c3ccccc3n2C)-c2ccccc2CO[C@H]1CN(C)S(=O)(=O)c1ccc([N+](=O)[O-])cc1,55[25 µM]
CCOC(=O)c1c(SCCN2CCCC2)n(-c2ccccc2)c(=S)n(-c2ccccc2)c1=O,51
CN(C)CC1CCC/C(=C\c2ccc(OC(=O)/C=C/c3ccccc3)cc2)C1=O (configuration not stated),i
O=C(c1ccc(-c2ccc([N+](=O)[O-])cc2)o1)N1CCCCCCC1,i
COc1ccc(C[C@@H]2CCn3nncc3COCCCNC2=O)cc1,i
O=S(=O)(c1cccc2cccnc12)N1CCN(c2ccccn2)CC1,i
CCc1cccc2sc(N(CCCN3CCOCC3)C(=O)CS(=O)(=O)c3ccccc3)nc12,i
C[C@@H]1CN([C@H](C)CO)C(=O)c2ccccc2-c2ccccc2CO[C@@H]1CN(C)Cc1ccc(C(=O)O)cc1,i
